Source: PubChem BioAssay
697 NFkB inh = inhibitors of PMA/ionomycin-induced NF-kB reporter, 697 cells, primary screen, B-cell NF-kB inhibitor project, cell-based, luminescence, uHTS; 697 B-cell NF-kB luciferase reporter, 16 h; inhibition, % at 4 µM; 330,000 compounds, 0.33% hits; AID 435022, 2010; in the data active = inhibition above about 35%
Mdm2-MdmX inh = inhibitors of human Mdm2-MdmX association, primary screen, cell-based, luminescence, split luciferase, SaOS-2, uHTS | Protein Mdm4 (Homo sapiens) + E3 ubiquitin-protein ligase Mdm2 (Homo sapiens), … | SaOS-2 split-luciferase Mdm2/MdmX complementation | inhibition, % at 8 µM | 330,000 compounds, 3% hits;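 active = inhibition of at least 50% at 8 µM in the primary screen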
Target sequence (O15151 whole entry, looked up): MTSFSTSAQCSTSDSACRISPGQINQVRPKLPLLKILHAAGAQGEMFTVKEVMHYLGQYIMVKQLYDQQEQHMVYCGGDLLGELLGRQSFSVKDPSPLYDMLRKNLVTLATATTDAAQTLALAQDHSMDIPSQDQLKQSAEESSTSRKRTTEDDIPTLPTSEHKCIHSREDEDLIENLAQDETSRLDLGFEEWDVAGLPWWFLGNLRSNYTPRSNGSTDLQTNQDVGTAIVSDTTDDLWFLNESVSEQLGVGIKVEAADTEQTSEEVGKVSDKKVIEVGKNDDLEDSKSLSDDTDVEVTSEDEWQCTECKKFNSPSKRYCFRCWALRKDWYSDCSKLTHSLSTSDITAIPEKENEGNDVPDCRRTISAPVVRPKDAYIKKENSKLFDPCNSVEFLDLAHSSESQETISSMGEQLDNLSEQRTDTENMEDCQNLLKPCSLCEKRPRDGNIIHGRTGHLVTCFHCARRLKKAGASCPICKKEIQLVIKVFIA
Target sequence (Q00987 whole entry, looked up): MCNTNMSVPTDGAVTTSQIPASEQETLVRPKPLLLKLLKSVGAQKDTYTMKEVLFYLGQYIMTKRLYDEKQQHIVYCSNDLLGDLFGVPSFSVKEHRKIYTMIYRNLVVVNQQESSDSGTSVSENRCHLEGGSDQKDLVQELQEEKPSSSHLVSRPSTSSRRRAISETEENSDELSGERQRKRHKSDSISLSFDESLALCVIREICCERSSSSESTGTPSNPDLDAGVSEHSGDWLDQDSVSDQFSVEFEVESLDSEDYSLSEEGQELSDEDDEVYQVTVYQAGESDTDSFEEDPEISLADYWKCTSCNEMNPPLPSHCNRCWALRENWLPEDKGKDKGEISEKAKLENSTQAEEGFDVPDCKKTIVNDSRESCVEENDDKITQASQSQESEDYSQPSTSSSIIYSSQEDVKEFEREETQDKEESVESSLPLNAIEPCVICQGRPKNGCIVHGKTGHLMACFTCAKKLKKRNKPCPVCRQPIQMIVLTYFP
CSC inhib = cancer stem cell viability inhibitors, primary screen, luminescence | inhibition, % at 7.5 µM | AID 2717, 2010 | 300,000 compounds, 1.1% hits | cancer stem cell-like cells viability; in the data active = inhibition above about 75%; tested in HMLE shEcad cells
Jurkat NFkB inh = inhibitors of induced NF-kB luciferase reporter, primary screen, TCR NF-kB activation inhibitor project, cell-based, luminescence, uHTS; 330,000 compounds, 0.53% hits; inhibition, % at 4 µM; AID 435003, 2010; Jurkat, PMA/ionomycin-induced NF-kB luciferase reporter; in the data active = inhibition above about 50%
Beta apoptosis = inhibitors of cytokine-induced beta cell apoptosis, primary screen, luminescence. INS-1E cytokine-induced death, ATP luminescence, 48 h; percent of positive-control rescue, neutral wells zero. protection from apoptosis, % (test concentration not listed). 300,000 compounds, 0.8% hits. AID 435005, 2010;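 active = Every replicate reaches about 75%, or at least half do and their mean reaches it too, limit read from the data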;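 note: higher means more ATP so stronger rescue from cytokine killing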
Gli-Sufu antag = Gli-Sufu pathway antagonists, primary screen, luciferase luminescence, Sufu-KO-LIGHT cells, uHTS; 340,000 compounds, 0.74% hits; Sufu-KO-LIGHT fibroblasts, Gli luciferase reporter luminescence; AID 588413, 2011; inhibition, % at 5 µM;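 active = inhibition above about 55%, limit read from the data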
Mdm2 MdmX conf = Mdm2-MdmX complex disruptors, retested hits, confirmation, luminescence, single concentration | inhibition, % at 8 µM | AID 489028, 2010 | shares compounds with Mdm2-MdmX inh | Mdm2-MdmX binding, luminescent assay | 10,000 compounds, 55% hits; in the data active = inhibition above about 40%
Full FLuc ctr = full-length luciferase signal inhibition, confirmation, counter-screen for Mdm2/MdmX interaction inhibitor project, cell-based, single concentration, SaOS-2; shares compounds with Mdm2-MdmX inh; SaOS-2 full-length luciferase counterscreen, luminescence; inhibition, % at 8 µM; 6,200 compounds, 77% hits; AID 504607, 2011;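 active = mean inhibition at 8 µM reaching about 37%, which flags the compound as non-specific, limit read from the data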;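 note: p53-null SaOS-2 cells with luciferase driven by a doxycycline-inducible promoter; compound on cells about two nights before reading with doxycycline added after day one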
Large screens that a line does not name were inactive (follow-up assays come after a bar, where shown). Sampled rows, rich in hits. Any-hit rate of the full collection: about 4.5%.

CC(C)Cn1c(N)c(C(=O)NCC2CCCO2)c2nc3ccccc3nc21 (stereo not given)	Mdm2-MdmX inh 52 | Mdm2 MdmX conf inactive
CCOc1ccc(C(=O)NCC2CCCN2S(=O)(=O)c2cccs2)cc1 (stereo not given)	none (no result: CSC inhib)
NNC(=O)c1cc(-c2cccs2)nc2ccccc12	none
Cc1ccc(-c2nc(C(Cl)Cl)c3ccccc3n2)cc1	Mdm2-MdmX inh 95.5, CSC inhib 132.2, Beta apoptosis 93.7 | Mdm2 MdmX conf 48.8 | Full FLuc ctr inactive
CC(C)(C)CN1CCNC[C@H]1Cc1ccc(O)cc1	none
O=[N+]([O-])c1ccc2c(c1)C(O)n1nc(-c3ccc(Cl)cc3Cl)nc1S2 (stereo not given)	none | Mdm2 MdmX conf 54 | Full FLuc ctr 102
CC(=O)c1c(C)[nH]c(C(=O)Nc2nc(-c3ccc(-c4ccccc4)cc3)cs2)c1C	Mdm2-MdmX inh 87 | Mdm2 MdmX conf 44 | Full FLuc ctr 100
COc1ccc(N(C(=O)c2ccco2)C(C(=O)NC2CCCC2)c2ccc(C)cc2)c(OC)c1 (stereo not given)	none (no result: CSC inhib, Beta apoptosis)
O=C(CCS(=O)(=O)c1ccc(F)cc1)N1CCOCC1	none
CCOC(=O)c1c(C)nc2sc(C(=O)Nc3ccc(OC)cc3)c(N)c2c1-c1ccc(OC)cc1	Mdm2-MdmX inh 58 | Mdm2 MdmX conf 56 | Full FLuc ctr 53
COc1ccc(NC(=O)Nc2ccc3c(c2)CCC3)cc1	none
N#CCCN(C(=O)CN1CCN(S(=O)(=O)c2ccc(Cl)s2)CC1)c1ccc(F)cc1	none
COc1cc(/C=N/NC(=S)NC2CC3CC2C2C=CCC32)ccc1O (stereo not given)	Mdm2-MdmX inh 63 | Mdm2 MdmX conf inactive
O=C(c1ccco1)N1CCN(C2CC(=O)N(c3ccc(F)c(Cl)c3)C2=O)CC1 (stereo not given)	none
CSc1ccc(S(=O)(=O)Nc2ccc3c(c2)OCCO3)cc1	none
FC(F)(F)Oc1ccc(NC(=S)Nc2ccc(OC(F)(F)F)cc2)cc1	Mdm2-MdmX inh 79 (no result: Beta apoptosis) | Mdm2 MdmX conf inactive
CCCn1c(SCC(=O)N2CC(=O)Nc3ccccc32)n[nH]c1=O	none
COc1ccccc1N1C(=NC(=O)COc2ccccc2)SC2CS(=O)(=O)CC21 (stereo not given)	none
N/C(Cc1ccc(Cl)cc1)=N\OC(=O)c1cccc2ccccc12	Mdm2-MdmX inh 99 | Mdm2 MdmX conf 76 | Full FLuc ctr 39
O=C(COc1ccc([N+](=O)[O-])cc1Cl)NCCN1C(=O)CSC1=O	none
O=C(NCCN1CCOCC1)c1ccc(/C=C2\Sc3ccccc3N(Cc3ccccc3F)C2=O)cc1	Mdm2-MdmX inh 60 | Mdm2 MdmX conf inactive
CC1CCN(CCNC(=O)c2ccc3c(=O)n(Cc4ccc(Cl)cc4)c(=S)[nH]c3c2)CC1	Mdm2-MdmX inh 97 | Mdm2 MdmX conf inactive
CCc1ccc(NC(=O)CSc2nc3ccccc3c(=O)n2CCCN2CCC(C)CC2)cc1	Mdm2-MdmX inh 86 | Mdm2 MdmX conf 49 | Full FLuc ctr 36
Cc1cn2c(-c3cccnc3)nnc2s1	none
COc1ccc(-c2nc(CN3CCN(Cc4ccccc4)CC3)c(C)o2)cc1	none
CCCn1c(SCC(=O)N2CCc3ccccc32)n[nH]c1=O	none
O=C(CSc1ccccc1)N1CCCC(N2CCN(c3cccc(Cl)c3)CC2)C1 (stereo not given)	none (no result: Gli-Sufu antag)
O=C(Nc1cccc(S(=O)(=O)N2CCOCC2)c1)c1ccc(Cl)nc1	none
CN1CCN(C(=O)C23CC4CC(C2)CC(c2ccccc2)(C4)C3)CC1	none (no result: Beta apoptosis)
OC(COCc1ccccc1)CN1CCc2ccccc2C1 (stereo not given)	none
CC(OC(=O)/C=C/c1ccccc1)C(=O)Nc1cccc(C#N)c1 (stereo not given)	Mdm2-MdmX inh 56 | Mdm2 MdmX conf 58 | Full FLuc ctr 95
O=C(O)c1ccc2c(c1)C(=O)N(c1cccc3ccccc13)C2=O	none
COc1ccc([C@@]2(C(C)C)ON(c3ccccc3C(F)(F)F)C2=O)cc1	Mdm2-MdmX inh 80 | Mdm2 MdmX conf 56 | Full FLuc ctr 45
Cc1ccc2nc(Cl)c3nnnn3c2c1	Mdm2-MdmX inh 97, CSC inhib inconclusive | Mdm2 MdmX conf 90 | Full FLuc ctr inactive
CN(Cc1cccc(Cl)c1Cl)C(=O)CCNC(=O)c1ccco1	none
CC(C)OC(=O)c1c2nc3ccccc3nc2n2c1[nH]c(=O)c1ccccc12	Mdm2-MdmX inh 59.5 (no result: Gli-Sufu antag) | Mdm2 MdmX conf inactive | Full FLuc ctr 47.8
Cc1ccc(OCCCCNC2CCCC(C)C2C)c(C)c1 (stereo not given)	Mdm2-MdmX inh 56 | Mdm2 MdmX conf inactive
COc1cc(OC)c2c(-c3ccccc3)cc(=O)oc2c1C(CCN1CCCCC1)c1ccc2c(c1)OCO2 (stereo not given)	Mdm2-MdmX inh 99 | Mdm2 MdmX conf inactive
O=c1[nH]c(CSc2ncnc3sc(-c4ccccc4)cc23)nc2ccccc12	Mdm2-MdmX inh 87.2 | Mdm2 MdmX conf inactive
CCn1c(=O)c([N+](=O)[O-])c(N2CCSCC2)c2ccccc21	none
CC1CCc2cc(F)cc3c(O)c(C(=O)NCC4CCCO4)c(=O)n1c23 (stereo not given)	Mdm2-MdmX inh 71 | Mdm2 MdmX conf 44 | Full FLuc ctr inactive
CC(C)c1ccc(/C=C2\SC(=O)N(CC(=O)NC3C=CS(=O)(=O)C3)C2=O)cc1 (stereo not given)	Mdm2-MdmX inh 77 | Mdm2 MdmX conf 40 | Full FLuc ctr 40
CCOc1cc(/C=N/NC(=O)C(O)(c2ccccc2)c2ccccc2)ccc1OC(=O)c1ccco1	none
O=C(/C=C/c1ccco1)Nc1cccc(S(=O)(=O)N2CCOCC2)c1	none
